These molecules were tested against thrombin (human, UniProt P00734) (assay: primary screen, binary call; higher = more effect of the substance). Conditions: 200 µM; call rule not given here.
Parameters: screenings were carried out in duplicate in one independent experiment
Method: Protease inhibitory assays were performed in transparent microtiter plates in a final volume of 200 µL with the use of chromogenic substrates. The reaction rates in the absence and in the presence of the inhibitor were measured; screenings were carried out in duplicate in one independent experiment and Ki values were determined in triplicate in two independent experiments.

Thrombin, inactive:
Oc1cnc(-c2ccccc2)nc1 0, N[C@H]1c2ccccc2C[C@H]1CO 0, CC(=O)c1ccc2c(c1)CCCN2 0, CCCN1C(=O)CC(=O)NC1=S 0, O=c1[nH]c2c(s1)CCC2 0, Cc1ccc(-c2ccc(O)cc2)cc1 0, Fc1ccc2c(C3CCNCC3)c[nH]c2c1 0, c1ccc(-c2ccncc2)cc1 0, NC(c1ccccc1)c1ccccc1 0, Cc1cc(-c2ccccc2)n[nH]1 0, O=C(c1ccncc1)N1CCNCC1 0, Cc1cc(N)no1 0, CCN(CC)c1cccc(C)c1 0, CS(=O)(=O)Nc1ccc(C(=O)O)cc1 0, O=C(O)CC1CCC(=O)N1 (stereo not shown) 0, CN1CC(=O)NC1=O 0, CC1C(=O)NC(=O)N1c1ccc(Cl)cc1 (stereo not shown) 0, CC(CN)N1CCc2sccc2C1 (stereo not shown) 0, O=C1NC(=O)/C(=C\c2cccs2)N1 0, N#Cc1ccc(C(=O)N2CCOCC2)cc1 0, Cn1nc(C(F)(F)F)cc1O 0, Nc1ccc(-c2ccccc2)cc1C(=O)O 0, CS(=O)(=O)c1ccc(N2CCNCC2)cc1 0, NCC1(c2ccccc2)CCOCC1 0, c1ccc2sc(N3CCNCC3)nc2c1 0, O=C1NC2(CCCC2)Nc2ccccc21 0, COc1ccccc1CC1CCNCC1.Cl 0, COC(=O)c1c(C)nc(C2CC2)[nH]c1=O 0, COc1ccc(CN2CCNCC2)cc1F 0, Nc1ccc(SC(F)F)cc1 0, O=C(Nc1ccccc1)C1CC1 0, CCn1cnc2ccccc21 0, Cc1nccn1Cc1cccc(C#N)c1 0, Cc1nc(-c2ccccc2)cs1 0, CS(=O)(=O)c1ccc(OC(F)(F)F)cc1 0, COc1cccc(NC2=NCCCCC2)c1 0, O=C1CCN(c2ccccn2)CC1 0, Cc1cc(C)c2c(=O)[nH]n(C)c2n1 0, Oc1ccccc1N1CCCCC1 0

Thrombin, active:
Nc1nnc(-c2cccs2)[nH]1 1
